{"source": "PubChem BioAssay AID743482", "about": "(Broad Institute, 2014)", "note": "Values without a mark were called inactive.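 How the source made its calls: active means falling viability signal whose fitted half-maximal concentration is at most twice the highest tested dose; inconclusive means flat fit with a moderate drop, or a poor curve fit; inactive means the rest.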"}
{"experiment": "cytotoxicity in HepG2 cells, dose response, cytotoxicity control, cell-based, CellTiter-Glo luminescence, dry powder (AID 743482)", "details": "HepG2 viability, ATP luminescence, 72 h; series mostly up to 26 µM; activity change, negative = cytotoxicity: at the top concentration", "units": {"activity change, negative = cytotoxicity": "%"}}
{"molecule": "C[C@H]1CCCCO[C@@H](CN(C)S(=O)(=O)c2ccc(Cl)cc2)[C@@H](C)CN([C@@H](C)CO)C(=O)c2cc(NC(=O)NC3CCCCC3)ccc2O1", "activity change, negative = cytotoxicity": -6.85}
{"molecule": "C[C@H]1CCCCO[C@@H](CN(C)C(=O)Nc2ccc(F)cc2)[C@@H](C)CN([C@@H](C)CO)C(=O)c2cc(NC(=O)C3CCCCC3)ccc2O1", "activity change, negative = cytotoxicity": 50.6}
{"molecule": "C[C@H](CO)N1C[C@H](C)[C@H](CN(C)C(=O)Nc2ccccc2)OCCCC[C@H](C)Oc2ccc(NC(=O)Nc3ccc4c(c3)OCO4)cc2C1=O", "activity change, negative = cytotoxicity": 2.13}
{"molecule": "C[C@H](CO)N1C[C@H](C)[C@H](CN(C)C(=O)Nc2ccc(F)cc2)OCCCC[C@H](C)Oc2ccc(NC(=O)C3CCCCCC3)cc2C1=O", "activity change, negative = cytotoxicity": 14}
{"molecule": "C[C@H](CO)N1C[C@H](C)[C@H](CN(C)C(=O)Nc2ccccc2)OCCCC[C@H](C)Oc2ccc(NC(=O)Nc3ccccc3)cc2C1=O", "activity change, negative = cytotoxicity": 37.9}
{"molecule": "C[C@H]1CCCCO[C@@H](CN(C)C(=O)Nc2ccc(C(F)(F)F)cc2)[C@@H](C)CN([C@@H](C)CO)C(=O)c2cc(NC(=O)CCC(F)(F)F)ccc2O1", "activity change, negative = cytotoxicity": 8.98}
{"molecule": "C[C@H](CO)N1C[C@H](C)[C@H](CN(C)C(=O)Nc2ccc3c(c2)OCO3)OCCCC[C@H](C)Oc2ccc(NC(=O)C3CCCCC3)cc2C1=O", "activity change, negative = cytotoxicity": 26.9}
{"molecule": "COc1ccc(S(=O)(=O)N(C)C[C@@H]2OCCCC[C@H](C)Oc3ccc(NS(=O)(=O)c4ccc(Cl)cc4)cc3C(=O)N([C@@H](C)CO)C[C@@H]2C)cc1", "activity change, negative = cytotoxicity": -12}
{"molecule": "C[C@@H]1CCCCO[C@@H](CN(C)C(=O)Nc2cccc3ccccc23)[C@H](C)CN([C@@H](C)CO)C(=O)c2cc(NC(=O)C3CCCCC3)ccc2O1", "activity change, negative = cytotoxicity": -6.6}
{"molecule": "C[C@H](CO)N1C[C@H](C)[C@H](CN(C)C(=O)Nc2cccc(F)c2)OCCCC[C@H](C)Oc2ccc(NC(=O)C3CCCCC3)cc2C1=O", "activity change, negative = cytotoxicity": 6.51}
{"molecule": "C[C@H](CO)N1C[C@H](C)[C@H](CN(C)C(=O)Nc2ccc3c(c2)OCO3)OCCCC[C@H](C)Oc2ccc(NC(=O)NC3CCCCC3)cc2C1=O", "activity change, negative = cytotoxicity": 4.37}
{"molecule": "C[C@H]1CCCCO[C@@H](CN(C)C(=O)Nc2ccccc2)[C@@H](C)CN([C@@H](C)CO)C(=O)c2cc(NC(=O)NC3CCCCC3)ccc2O1", "activity change, negative = cytotoxicity": 47.5}
{"molecule": "C[C@@H]1CCCCO[C@H](CN(C)C(=O)Nc2cccc3ccccc23)[C@@H](C)CN([C@H](C)CO)C(=O)c2cc(NC(=O)C3CCCCC3)ccc2O1", "activity change, negative = cytotoxicity": 18.3}
{"molecule": "Cc1ccc(NC(=O)N(C)C[C@@H]2OCCCC[C@H](C)Oc3ccc(NC(=O)C4CCCCC4)cc3C(=O)N([C@H](C)CO)C[C@@H]2C)cc1", "activity change, negative = cytotoxicity": 8.53}
{"molecule": "C[C@H](CO)N1C[C@H](C)[C@H](CN(C)C(=O)Nc2ccccc2)OCCCC[C@H](C)Oc2ccc(NC(=O)C3CCCCC3)cc2C1=O", "activity change, negative = cytotoxicity": 4.6}
{"molecule": "C[C@H](CO)N1C[C@H](C)[C@H](CN(C)C(=O)Nc2cccc3ccccc23)OCCCC[C@H](C)Oc2ccc(NC(=O)c3ccccc3)cc2C1=O", "activity change, negative = cytotoxicity": 22.5}
{"molecule": "C[C@H](CO)N1C[C@H](C)[C@H](CN(C)C(=O)Nc2ccc(Cl)cc2)OCCCC[C@H](C)Oc2ccc(NC(=O)C3CCCCC3)cc2C1=O", "activity change, negative = cytotoxicity": -1.97}
{"molecule": "C[C@H](CO)N1C[C@H](C)[C@H](CN(C)C(=O)Nc2ccc(F)cc2)OCCCC[C@H](C)Oc2ccc(NC(=O)C3CCC3)cc2C1=O", "activity change, negative = cytotoxicity": 10.1}
{"molecule": "C[C@H]1CCCCO[C@H](CN(C)C(=O)Nc2cccc3ccccc23)[C@@H](C)CN([C@@H](C)CO)C(=O)c2cc(NC(=O)C3CCCCC3)ccc2O1", "activity change, negative = cytotoxicity": -1.46}
{"molecule": "C[C@H](CO)N1C[C@H](C)[C@H](CN(C)C(=O)Nc2ccc(F)cc2)OCCCC[C@H](C)Oc2ccc(NC(=O)C3CCCC3)cc2C1=O", "activity change, negative = cytotoxicity": 6.05}
{"molecule": "C[C@@H]1CN([C@H](C)CO)C(=O)c2cc(NC(=O)C3CCCCC3)ccc2O[C@@H](C)CCCCO[C@H]1CN(C)C(=O)Nc1cccc2ccccc12", "activity change, negative = cytotoxicity": -23.2}
{"molecule": "C[C@@H]1CCCCO[C@H](CN(C)C(=O)Nc2cccc3ccccc23)[C@@H](C)CN([C@@H](C)CO)C(=O)c2cc(NC(=O)C3CCCCC3)ccc2O1", "activity change, negative = cytotoxicity": 54.1}
{"molecule": "C[C@H](CO)N1C[C@H](C)[C@H](CN(C)C(=O)Nc2ccccc2)OCCCC[C@H](C)Oc2ccc(NC(=O)CCC(F)(F)F)cc2C1=O", "activity change, negative = cytotoxicity": 15.7}
{"molecule": "CC(C)(C)c1ccc(-c2nc(-c3ccncc3)no2)cc1", "activity change, negative = cytotoxicity": -8.66}
{"molecule": "C[C@@H]1CCCCO[C@@H](CN(C)C(=O)Nc2cccc3ccccc23)[C@@H](C)CN([C@@H](C)CO)C(=O)c2cc(NC(=O)C3CCCCC3)ccc2O1", "activity change, negative = cytotoxicity": 22}
{"molecule": "C[C@H](CO)N1C[C@H](C)[C@H](CN(C)C(=O)Nc2ccc(F)cc2)OCCCC[C@H](C)Oc2ccc(NC(=O)Nc3ccc(F)cc3)cc2C1=O", "activity change, negative = cytotoxicity": 19.8}
